# Screening results (PubChem)
# Pf growth 48h: P. falciparum growth inhibition at 48 hours (one generation); P. falciparum luciferase growth in erythrocytes, 48 h; Potency, µM (doses to about 28.7 µM), for inactives: at the highest dose activity change, negative = inhibition, actives largely listed as inhibitors; hit rate 5.9% among 310,000; AID 504832; note: potency is the fitted concentration of half-maximal effect
#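 Parasite viability was followed by luminescence of a genomically integrated firefly luciferase. Cultures held 0.1% parasitemia at 2% hematocrit (final), incubated under 5% CO2 at 37 C.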
# Pf growth 96h: P. falciparum growth inhibition at 96 hours; P. falciparum luciferase reporter growth, 96 h; Potency, µM (series often up to 28.7 µM), for the others: at the top dose activity change, negative = inhibition, usual class: inhibitors; hit rate 6.9% among 320,000; note: potency is the fitted concentration of half-maximal effect
#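 P. falciparum expressing integrated firefly luciferase, in erythrocytes at 2% hematocrit, 0.05% parasitemia, incubated with compounds 96 h at 37 C, 5% CO2. Growth inhibition read as loss of luminescence; two-generation exposure targets delayed-death apicoplast inhibitors.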
# MARV entry inh: blocks Marburg virus binding to or entry into cells; Marburg virus pseudotyped entry inhibition, cell reporter; Potency, µM (series often up to 37.8 µM), without a hit: at the top dose activity change, negative = inhibition, hits mostly inhibitors; hit rate 1.8% among 300,000; AID 540276; calls by dose curve; tested in HEK293 cells; note: potency is the fitted concentration of half-maximal effect
# HCV inhibitor: blocks hepatitis C virus; hit rate 3.4% among 340,000; Potency, µM (titrated, usually from 41.8 µM), for inactives: at the highest dose activity change, negative = inhibition, hits mostly inhibitors; Huh7.5.1 HCVcc-Cre infection, luciferase reporter, 44 h; note: potency is the fitted concentration of half-maximal effect
#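 Infectious HCV cell culture screen: compound-treated cells (1,000/well, pre-plated 4 h) are infected with HCVcc-Cre at roughly 0.5 moi and grown 44 h. Infection is quantified by luciferase signal after 15 min substrate incubation at room temperature.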
# LASV entry inh: blocks Lassa virus binding to or entry into cells. Lassa virus pseudotype entry inhibition, cell reporter. Potency, µM (highest dose often 37.9 µM), inactives show at the highest dose activity change, negative = inhibition, usual class: inhibitors. hit rate 1.2% among 300,000; calls by dose curve; tested in HEK293 cells; note: potency is the fitted concentration of half-maximal effect; nearly all actives have a fitted effect of over 50% in size
# HCMV antiviral: blocks human cytomegalovirus replication; activity change, negative = inhibition, % at 57.5 µM; AID 1259415; HFF cells, HCMV-luciferase reporter, 72 h; hits give low values; hit rate 4.5% among 410,000; in the data active = activity change below about -60%; inconclusive = no clear call, values can overlap the other calls; inactive = above about -39%
#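 HFF cells seeded 16 h at 37C, treated with compounds, infected with luciferase-reporter HCMV at MOI 1 PFU/cell; luciferase read at 72 h post infection, normalized to buffer-only and Salinomycin controls.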
# The depositor's hits bear a star; ? = inconclusive; · = no result shown; [ ] = another dose, or the depositor's remark. Hits are enriched below; roughly 14% of the tested compounds scored in any of these assays. Unless noted, calls come from the whole dose curve; as a rule, active = well fitted inhibition curve with a large enough effect; inconclusive = small, poorly fitted or top-dose-only effect, or another doubt; inactive = no such curve, though single readings can be large or run the other way. % is set by controls: 0 for no effect and ±100 for the full control effect.
SMILES,Pf growth 48h,Pf growth 96h,MARV entry inh,HCV inhibitor,LASV entry inh,HCMV antiviral
O=C1CN(C(=O)CCCc2c[nH]c3ccccc23)c2ccccc2N1,9.3µM*,·,5%,-27%,-3%,8
NS(=O)(=O)c1ccc(NC(=O)COc2ccc(C(=O)c3ccc(F)cc3)cc2)cc1,?,?,·,14µM*,·,-23
COc1ccccc1N1C(=O)c2cccc3c(C(=O)O)ccc(c23)C1=O,·,5%,-2%,31%,18%,13
Cc1c(C(=O)NCCC2=CCCCC2)sc2ncnc(N3CCCCC3C)c12 (stereo not drawn),?,2.6µM*,?,?,?,-39
CC(Sc1oc(-c2cccs2)nc1S(=O)(=O)c1ccccc1)c1ccccc1 (stereo not drawn),·,·,0%[46.1 µM],·,?,-9
CCn1cnc2c1c(=O)n(Cc1cccc(Br)c1)c(=O)n2Cc1ccccc1,?,-22%,2%[46.1 µM],-4%,?,-19
C[C@@H]1CCCCO[C@@H](CN(C)C(=O)Nc2ccc3c(c2)OCO3)[C@@H](C)CN([C@H](C)CO)C(=O)c2cc(NC(=O)Nc3ccc(C(F)(F)F)cc3)ccc2O1,·,·,·,·,·,-17
CCOc1ccccc1N1CCN(C(=O)c2cc(S(=O)(=O)N(C)C)ccc2N2CCCC2)CC1,10µM*,?,·,?,·,-10
O=C(CNC(=O)c1ccccc1)OCC(=O)N1N=C(c2ccc(Cl)cc2)CC1c1ccco1 (stereo not drawn),?,3%,5%,23%,-12%,5
COc1ccc(/C=N/NC(=O)Nc2cccc3nsnc23)cc1OC,15%,12%,15%,5.6µM*,1%,-37
COc1ccc(NS(=O)(=O)c2cc(NC(=O)C3CCCO3)ccc2N2CCCCC2)cc1 (stereo not drawn),5.2µM*,?,?,?,?,-64*
O=C(Nc1ccc(Oc2ccccc2)cc1)C1CCN(c2c3c(nc4ncnn24)CCC3)CC1,?,27%,?,25µM*,21µM*,-101*
COc1ccc(NC(=O)C2=CC=CN3CCS(=O)(=O)N=C23)c(OC)c1,·,·,-2%,-25%,-5%,8
Cc1ccc(N2C(=O)c3ccc(C(=O)N4CCN(c5ccccc5F)CC4)cc3C2=O)cc1,5%,9.3µM*,0%,0%,-8%,-2
CCNC(=S)N(CCc1c(C)[nH]c2ccc(F)cc12)Cc1cccnc1,·,16%,·,-17%,·,-24
CCCCCCCCN1C(=O)[C@H](CC(=O)NCCC(C)C)C[C@@]2(C(=O)OCC)CCCC=C12,·,·,·,·,·,-17
O=C(O)c1ccccc1-c1ccc(/C=C2\SC(=O)N(c3ccccc3)C2=O)o1,98%,?,·,4%,·,128
COc1ccc(O[C@H]2C=C[C@@H](c3ccccc3)O[C@H]2COC(=O)CCC(C)=NO[C@H](C)c2cn([C@H](CO)Cc3ccccc3)nn2)cc1,·,·,-9%[14.2 µM],·,?,·
COc1cc2c(cc1OC)CN(C(=O)c1ccc(OC)c(S(=O)(=O)N3CCCC3)c1)CC2,12µM*,?,14%,-13%,-2%,14
CCc1noc(C)c1C(=O)N1CCCSC1=Nc1ccccc1C(C)C,15µM*,6.6µM*,-9%,3%,4%,?
CC(C)c1ccc(NC(=O)C2(C)Cc3ccccc3C(=O)O2)cc1 (stereo not drawn),·,·,22%[46.1 µM],·,2%[46.1 µM],34
CCOC1=C2CN(S(=O)(=O)c3ccc(C)cc3)[C@H](c3ccccc3)C[C@@H]2N(S(=O)(=O)c2ccc(C)cc2)[C@H](c2ccccc2)C1,·,·,·,·,·,-7
O=C(Oc1cccc2cccnc12)c1ccc2c(c1)OCCO2,-18%,-26%,?,15%,-21%,7
O=P1(O)Oc2c(c(-c3ccccc3)cc3ccc4ccccc4c23)-c2c(-c3ccccc3)cc3ccc4ccccc4c3c2O1,·,·,28%[14.2 µM],·,·,·
Cc1ccc(Cl)cc1NC(=O)CSc1nc(C)c(C)c(C)c1C#N,·,·,-34%[46.1 µM],·,-3%[46.1 µM],-85*
SMILES,Pf growth 48h,Pf growth 96h,MARV entry inh,HCV inhibitor,LASV entry inh,HCMV antiviral
COc1ccc(CNc2ncnc3c2[nH]c2ccccc23)cc1,2.3µM*,1.7µM*,?,5µM*,?,-72*
Cc1ccccc1N1C(=O)[C@@H]2[C@H](ON(c3ccccc3)[C@H]2c2ccncc2)C1=O,·,·,-6%,·,·,·
NS(=O)(=O)c1ccc(CCNc2ncnc3sccc23)cc1,6%,·,?,5.6µM*,?,?
CCCc1ccc(Oc2cc(C)nc(N3CCOCC3)n2)cc1,36%,-2%,-19%,?,?,-28
Cc1ccc(C(=O)NN2C(=O)/C(=C/c3cn(C)c4ccccc34)SC2=S)cc1,-10%,8%,3%,4%,?,-69*
O=C(CCl)N(CCc1ccccc1)CCc1ccccc1,12µM*,?,?,?,?,-100*
CCOc1ccc(C(=O)NCC(c2ccco2)S(=O)(=O)c2cccs2)cc1 (stereo not drawn),·,·,·,·,15%[46.1 µM],18
OC(c1cccc(F)c1)c1ncc(-c2ccc(Oc3ccccc3)cc2)[nH]1 (stereo not drawn),·,·,·,·,·,17
Cc1cc(=O)c2cc(Cl)ccc2[nH]1,?,·,·,-12%[8.37 µM],·,-63*
COc1ccc(Cc2nnc(SCC(=O)N(C)CC(=O)Nc3ccc(C)cc3)o2)cc1,2%,-5%,-16%,-17%[8.37 µM],1%,-28
O=C(CCn1cncn1)N1CCCC(N2CCN(c3cccc(C(F)(F)F)c3)CC2)C1 (stereo not drawn),-5%,?,18%,11%,12%,-12
Cc1cc(NC(=O)NC(=O)c2ccc(F)cc2F)n[nH]1,176%,?,?,16%,16µM*,25
CCc1nnc(NC(=O)c2ccc(S(=O)(=O)N3CCCC(C)C3)cc2)s1 (stereo not drawn),20%,34%,8%[46.1 µM],-3%,2%,-2
COc1cc(C(CC(=O)N2CCN(c3ccccc3)CC2)c2c(OC)cc(OC)c3ccc(=O)oc23)cc(OC)c1OC (stereo not drawn),5.9µM*,4.7µM*,·,?,·,-2
COc1ccccc1NC(=O)c1ccc(NC(=O)C2CC2C)cc1 (stereo not drawn),·,·,-10%,?,-3%,-12
